# According to PubChem BioAssay (EPA / NIEHS):
# Values joined by “and” are separate entries in the source; they are usually repeats but may differ in a detail not shown here. Identical values can stand only once. Inconclusive results are not listed. A structure can be active in one record and inactive in another. Active and inactive are the calls of the source. Rule for the calls, unless noted: active = hit-call score of the fitted dose curve at least 0.9, where 1 is the maximum; inactive = score below 0.9.
# Key:
# [1] = target: human RAR-related Orphan Receptor beta (RORb), RORB (gene 6096) (UniProt Q92753); assay: ATG_RORb_TRANS: Attagene TRANS-FACTORIAL HepG2 Assay for human RAR-related Orphan Receptor beta (RORb) (AID 2283010; active = hit-call score of the fitted dose curve at least 0.9, where 1 is the maximum)
# How it was run: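 Transfect HepG2 with multiple GAL4-UAS reporter transcription units; dose chemicals for 24 h; isolate RNA, reverse-transcribe and PCR-amplify reporter sequences; label, digest and resolve fragments by capillary electrophoresis; fit increases relative to DMSO.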
# [2] = target: human RAR-related Orphan Receptor gamma (RORg), RORC (gene 6097) (UniProt P51449); assay: ATG_RORg_TRANS: Attagene TRANS-FACTORIAL HepG2 Assay for human RAR-related Orphan Receptor gamma (RORg) (AID 2283011; active = hit-call score of the fitted dose curve at least 0.9, where 1 is the maximum)
# How it was run: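 Transient MRTU transfection of HepG2 (TRANS format, exogenous NR-Gal4 chimera). 24 h dosing. Total RNA → oligo(dT) RT → PCR → 6-FAM labelling → HpaI cut → CE. Gain vs DMSO.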
# [3] = target: Retinoic acid receptor RXR-alpha (Homo sapiens) (UniProt P19793); assay: ATG_RXRa_TRANS: Attagene TRANS-FACTORIAL HepG2 Assay for human Retinoid X Receptor alpha (RXRa) (AID 2283012; active = hit-call score of the fitted dose curve at least 0.9, where 1 is the maximum)
# How it was run: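 Measures exogenous chimeric NR-GAL4 activity in transfected HepG2 liver cells after 24 h of dosing. Induced reporter mRNA was detected by RT-PCR with capillary electrophoresis, and gain of signal was analysed against DMSO.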
# [4] = target: human Retinoid X Receptor beta (RXRb), RXRB (gene 6257) (UniProt P28702); assay: ATG_RXRb_TRANS: Attagene TRANS-FACTORIAL HepG2 Assay for human Retinoid X Receptor beta (RXRb) (AID 2283013; active = hit-call score of the fitted dose curve at least 0.9, where 1 is the maximum)
# How it was run: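 Chimeric receptor-Gal4 activity was assessed in transiently transfected human HepG2 cells after 24 h exposure. Transcripts from GAL4-UAS reporters were quantified by fluorescent RT-PCR and capillary electrophoresis, with DMSO as negative control and baseline.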
# [5] = target: human Thyroid Receptor alpha (THRa1), THRA (gene 7067) (UniProt P10827); assay: ATG_THRa1_TRANS: Attagene TRANS-FACTORIAL HepG2 Assay for human Thyroid Receptor alpha (THRa1) (AID 2283014; active = hit-call score of the fitted dose curve at least 0.9, where 1 is the maximum)
# How it was run: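 Transient HepG2 transfection, NR-Gal4 chimera driving GAL4-UAS reporters; 24 h compound exposure; total RNA, oligo(dT) RT, PCR, fluorescent primer extension, capillary electrophoresis. Upward direction vs DMSO control.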
# [6] = read-out: E-selectin (Homo sapiens) (UniProt P16581); assay: BSK_3C_Eselectin: BioMAP Diversity Plus: 3C Assay for Eselectin Biomarker Activity (AID 2283015); settings: primary human endothelial cells (HUVEC); actives raise or lower the signal;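 for outcome: cell surface E-selectin protein quantified by ELISA 24 h after dosing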
# How it was run: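 HUVEC, 3C stimulation; compound exposure 24 h; E-selectin by ELISA; gain- or loss-of-signal fitted bidirectionally vs DMSO baseline.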
# [7] = read-out: Interleukin-1 alpha (IL1a), IL1A (gene 3552); assay: BSK_BE3C_IL1a: BioMAP Diversity Plus: BE3C Assay for Interleukin-1 alpha (IL1a) Biomarker Activity (AID 2283016); settings: primary human bronchial epithelial cells; actives raise or lower the signal
# How it was run: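 Signal from IL-1a ELISA, taken 24 h after chemical dosing of human bronchial epithelial cells, is compared with DMSO as baseline using bidirectional curve fitting.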
# [8] = read-out: Monocyte Chemoattractant Protein-1 (MCP1), CCL2 (gene 6347); assay: BSK_3C_MCP1: BioMAP Diversity Plus: 3C Assay for Monocyte Chemoattractant Protein-1 (MCP1) Biomarker Activity (AID 2283017); settings: primary human endothelial cells (HUVEC); actives raise or lower the signal
# How it was run: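 HUVEC, 3C system; 24 h chemical exposure; MCP-1 by ELISA; bidirectional curve fit vs DMSO baseline.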
# [9] = read-out: Monocyte Chemoattractant Protein-1 (MCP1), CCL2 (gene 6347); assay: BSK_4H_MCP1: BioMAP Diversity Plus: 4H Assay for Monocyte Chemoattractant Protein-1 (MCP1) Biomarker Activity (AID 2283018); settings: primary human endothelial cells (HUVEC); actives raise or lower the signal
# How it was run: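 Endothelial cells from umbilical vein were treated with test chemical, then after 24 h MCP-1 levels were quantified by ELISA; endpoint values came from bidirectional fitting with DMSO as baseline of activity.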
# [10] = read-out: Human Leukocyte Antigen - DR isotype (HLADR), HLA-DRA (gene 3122); assay: BSK_3C_HLADR: BioMAP Diversity Plus: 3C Assay for Human Leukocyte Antigen - DR isotype (HLADR) Biomarker Activity (AID 2283019); settings: primary human endothelial cells (HUVEC); actives raise or lower the signal;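 for outcome: ELISA of cell-surface HLA-DR on HUVEC 24 h after dosing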
# How it was run: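 HUVEC, 3C stimulation, 24 h post-dose; HLA-DR by ELISA; bidirectional curve fit vs DMSO baseline; gain or loss of signal scored.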
# [11] = read-out: Interleukin-8 (IL8), CXCL8 (gene 3576); assay: BSK_3C_IL8: BioMAP Diversity Plus: 3C Assay for Interleukin-8 (IL8) Biomarker Activity (AID 2283020); settings: primary human endothelial cells (HUVEC); actives raise or lower the signal
# How it was run: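 Endothelial primary cells of human umbilical vein origin are dosed with chemical; after 24 h the IL-8 biomarker is measured by ELISA, and concentration–response is fitted in both directions versus DMSO.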
# [12] = read-out: Monokine induced gamma interferon (MIG), CXCL9 (gene 4283); assay: BSK_3C_MIG: BioMAP Diversity Plus: 3C Assay for Monokine induced gamma interferon (MIG) Biomarker Activity (AID 2283021); settings: primary human endothelial cells (HUVEC); actives raise or lower the signal;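 for AC50: MIG protein level measured by immunoassay in the treated endothelial cultures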
# How it was run: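 Endothelial primary cells (human umbilical vein) are dosed with test chemical in the 3C system. MIG levels are measured by ELISA at 24 h and fitted in both directions relative to DMSO.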
# [13] = BSK_3C_SRB: Viability Assessment in the BioMAP Diversity Plus: 3C Assay (AID 2283023); settings: primary human endothelial cells (HUVEC);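 note: fitted both ways against DMSO so a hit may be signal rise or drop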
# How it was run: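 HUVEC, 24 h post-dose; 10% TCA fix, 0.1% SRB stain, A560 nm. Bidirectional curve fit vs DMSO negative control.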
# [14] = read-out: Matrix Metallopeptidase 1 (MMP1), MMP1 (gene 4312); assay: BSK_BE3C_MMP1: BioMAP Diversity Plus: BE3C Assay for Matrix Metallopeptidase 1 (MMP1) Biomarker Activity (AID 2283024); settings: primary human bronchial epithelial cells; actives raise or lower the signal
# How it was run: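 MMP1 signal, measured by ELISA after a 24 h chemical exposure of human primary bronchial epithelial cells, is analysed with bidirectional fitting using DMSO as negative control.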
# [15] = BSK_4H_SRB: Viability Assessment in the BioMAP Diversity Plus: 4H Assay (AID 2283027); settings: primary human endothelial cells (HUVEC);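 note: cells exposed to compound for 24 h before staining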;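 for AC50: curves fitted both ways versus DMSO so AC50 may be loss or gain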
# How it was run: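 Cytotoxicity readout: sulforhodamine B (0.1%) staining of total protein after 10% TCA fixation, measured at 560 nm in human umbilical vein endothelium at 24 h. DMSO set the baseline; fitting was bidirectional.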
# [16] = read-out: Thrombomodulin, THBD (gene 7056); assay: BSK_3C_Thrombomodulin: BioMAP Diversity Plus: 3C Assay for Thrombomodulin Biomarker Activity (AID 2283029); settings: primary human endothelial cells (HUVEC); actives raise or lower the signal
# How it was run: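 Endothelial cells from umbilical vein are dosed with test chemical and incubated 24 h. Thrombomodulin is then quantified by ELISA, with DMSO serving as negative control and activity baseline.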
# [17] = BSK_3C_Vis: BioMAP Diversity Plus: 3C Assay for Morphology Visualization (AID 2283025); settings: primary human endothelial cells (HUVEC);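 note: fitted both ways so gain or loss versus DMSO counts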
# How it was run: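 Morphology read by light microscopy serves as a background control for the multiplexed 3C assay in human umbilical vein endothelial cells, taken 24 h after dosing, with DMSO as the negative control and bidirectional curve fitting.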
# [18] = read-out: Pselectin, SELP (gene 6403); assay: BSK_4H_Pselectin: BioMAP Diversity Plus: 4H Assay for Pselectin Biomarker Activity (AID 2283026); settings: primary human endothelial cells (HUVEC); actives raise or lower the signal
# How it was run: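 Endothelial primary cells (human umbilical vein) are dosed, incubated 24 h, and assayed for surface P-selectin by ELISA; responses in either direction are fitted relative to the DMSO negative control.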
# [19] = target: human Vitamin D Receptor (VDR), VDR (gene 7421) (UniProt P11473); assay: ATG_VDR_TRANS: Attagene TRANS-FACTORIAL HepG2 Assay for human Vitamin D Receptor (VDR) (AID 2283022; active = hit-call score of the fitted dose curve at least 0.9, where 1 is the maximum)
# How it was run: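 RT-PCR/capillary electrophoresis read-out of reporter mRNA induction in transiently transfected HepG2; 24 h dosing; chimeric NR-Gal4 (TRANS format); gain-of-signal fit against DMSO baseline.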
# [20] = BSK_BE3C_SRB: Viability Assessment in the BioMAP Diversity Plus: BE3C Assay (AID 2283028); settings: primary human bronchial epithelial cells
# How it was run: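 Primary human bronchial epithelium; chemical dosing, 24 h; 10% TCA fix, 0.1% SRB stain, A560; bidirectional fit vs DMSO baseline.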
# Chain of human Retinoid X Receptor beta (RXRb), RXRB (gene 6257) (P28702 whole entry, looked up, the tested form may be a part): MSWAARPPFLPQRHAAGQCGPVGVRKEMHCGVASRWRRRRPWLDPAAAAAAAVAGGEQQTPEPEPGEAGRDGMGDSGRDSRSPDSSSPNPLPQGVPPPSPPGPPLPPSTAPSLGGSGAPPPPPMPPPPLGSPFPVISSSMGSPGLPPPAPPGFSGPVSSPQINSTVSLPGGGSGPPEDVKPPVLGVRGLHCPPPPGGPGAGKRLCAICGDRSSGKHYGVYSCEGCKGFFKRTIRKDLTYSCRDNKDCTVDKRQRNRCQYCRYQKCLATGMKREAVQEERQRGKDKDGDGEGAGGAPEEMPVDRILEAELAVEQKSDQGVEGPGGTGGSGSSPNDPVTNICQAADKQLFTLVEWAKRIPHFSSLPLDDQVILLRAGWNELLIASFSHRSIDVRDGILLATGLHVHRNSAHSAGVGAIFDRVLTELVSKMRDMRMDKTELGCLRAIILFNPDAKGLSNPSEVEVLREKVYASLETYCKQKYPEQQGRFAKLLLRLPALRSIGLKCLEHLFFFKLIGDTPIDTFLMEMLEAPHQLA
# Chain of human Vitamin D Receptor (VDR), VDR (gene 7421) (P11473 whole entry, looked up, the tested form may be a part): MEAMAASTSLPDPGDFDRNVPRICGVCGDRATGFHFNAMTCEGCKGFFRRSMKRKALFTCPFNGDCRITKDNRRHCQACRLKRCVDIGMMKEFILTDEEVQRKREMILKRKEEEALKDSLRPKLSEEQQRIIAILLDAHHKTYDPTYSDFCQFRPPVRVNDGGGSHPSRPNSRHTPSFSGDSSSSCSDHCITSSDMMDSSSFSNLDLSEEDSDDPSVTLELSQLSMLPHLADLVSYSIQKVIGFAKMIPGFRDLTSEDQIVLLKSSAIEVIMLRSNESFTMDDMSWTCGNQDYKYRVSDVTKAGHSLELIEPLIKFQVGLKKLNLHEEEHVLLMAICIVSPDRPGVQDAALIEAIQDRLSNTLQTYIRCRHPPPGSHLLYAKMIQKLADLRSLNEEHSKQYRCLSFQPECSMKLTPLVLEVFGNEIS
# Chain of E-selectin (Homo sapiens) (P16581 whole entry, looked up): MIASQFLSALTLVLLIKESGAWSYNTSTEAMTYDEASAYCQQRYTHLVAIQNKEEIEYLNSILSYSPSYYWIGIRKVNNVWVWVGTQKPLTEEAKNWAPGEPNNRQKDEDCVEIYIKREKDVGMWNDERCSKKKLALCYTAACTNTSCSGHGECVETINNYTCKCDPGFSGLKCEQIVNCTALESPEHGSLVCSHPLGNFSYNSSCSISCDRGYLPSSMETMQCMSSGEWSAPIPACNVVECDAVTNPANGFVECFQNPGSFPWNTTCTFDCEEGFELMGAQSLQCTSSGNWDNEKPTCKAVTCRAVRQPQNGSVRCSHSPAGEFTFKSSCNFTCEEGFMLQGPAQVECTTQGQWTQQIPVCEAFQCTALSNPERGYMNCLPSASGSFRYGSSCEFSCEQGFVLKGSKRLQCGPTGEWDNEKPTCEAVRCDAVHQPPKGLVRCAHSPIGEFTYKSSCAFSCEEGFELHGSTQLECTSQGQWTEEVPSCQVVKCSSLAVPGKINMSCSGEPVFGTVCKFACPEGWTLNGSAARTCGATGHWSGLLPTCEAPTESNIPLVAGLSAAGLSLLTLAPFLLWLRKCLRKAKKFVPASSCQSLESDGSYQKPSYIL
# Chain of Retinoic acid receptor RXR-alpha (Homo sapiens) (P19793 whole entry, looked up, the tested form may be a part): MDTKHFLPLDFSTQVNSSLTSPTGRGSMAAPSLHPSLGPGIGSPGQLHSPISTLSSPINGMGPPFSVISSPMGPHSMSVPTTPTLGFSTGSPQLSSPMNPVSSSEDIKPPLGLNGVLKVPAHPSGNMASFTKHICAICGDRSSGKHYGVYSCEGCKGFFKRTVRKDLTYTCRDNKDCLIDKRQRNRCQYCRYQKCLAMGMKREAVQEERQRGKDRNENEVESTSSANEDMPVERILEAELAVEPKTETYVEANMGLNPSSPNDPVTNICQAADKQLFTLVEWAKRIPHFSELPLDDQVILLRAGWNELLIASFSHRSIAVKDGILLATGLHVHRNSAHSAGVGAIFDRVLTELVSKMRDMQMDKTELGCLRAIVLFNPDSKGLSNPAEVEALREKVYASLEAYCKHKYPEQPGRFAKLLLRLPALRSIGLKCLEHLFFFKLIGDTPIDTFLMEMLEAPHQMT
# Chain of human Thyroid Receptor alpha (THRa1), THRA (gene 7067) (P10827 whole entry, looked up, the tested form may be a part): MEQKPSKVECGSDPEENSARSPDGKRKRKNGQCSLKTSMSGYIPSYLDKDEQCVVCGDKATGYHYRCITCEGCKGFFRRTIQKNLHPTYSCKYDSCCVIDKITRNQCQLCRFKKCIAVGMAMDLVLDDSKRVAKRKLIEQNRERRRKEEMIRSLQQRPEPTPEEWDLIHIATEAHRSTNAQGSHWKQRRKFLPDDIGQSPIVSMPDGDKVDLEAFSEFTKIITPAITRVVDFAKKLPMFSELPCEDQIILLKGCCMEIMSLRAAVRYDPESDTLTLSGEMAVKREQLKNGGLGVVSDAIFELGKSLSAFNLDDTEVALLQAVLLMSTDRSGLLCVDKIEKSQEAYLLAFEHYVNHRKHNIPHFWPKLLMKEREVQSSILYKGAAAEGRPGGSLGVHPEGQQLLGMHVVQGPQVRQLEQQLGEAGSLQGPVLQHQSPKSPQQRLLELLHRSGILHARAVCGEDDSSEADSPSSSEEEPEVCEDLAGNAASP
# Chain of human RAR-related Orphan Receptor beta (RORb), RORB (gene 6096) (Q92753 whole entry, looked up, the tested form may be a part): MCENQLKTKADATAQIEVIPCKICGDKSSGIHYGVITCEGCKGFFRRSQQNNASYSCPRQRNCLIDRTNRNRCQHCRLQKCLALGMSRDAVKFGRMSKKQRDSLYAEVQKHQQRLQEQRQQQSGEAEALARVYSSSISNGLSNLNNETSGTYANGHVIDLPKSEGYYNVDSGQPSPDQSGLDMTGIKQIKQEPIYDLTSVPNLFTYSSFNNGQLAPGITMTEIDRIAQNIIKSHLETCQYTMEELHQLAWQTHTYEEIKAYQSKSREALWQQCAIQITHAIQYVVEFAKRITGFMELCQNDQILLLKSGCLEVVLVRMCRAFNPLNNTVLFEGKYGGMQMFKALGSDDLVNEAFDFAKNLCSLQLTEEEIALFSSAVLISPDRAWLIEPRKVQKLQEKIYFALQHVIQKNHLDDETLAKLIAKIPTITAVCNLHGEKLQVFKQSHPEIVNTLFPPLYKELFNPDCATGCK
# Chain of human RAR-related Orphan Receptor gamma (RORg), RORC (gene 6097) (P51449 whole entry, looked up, the tested form may be a part): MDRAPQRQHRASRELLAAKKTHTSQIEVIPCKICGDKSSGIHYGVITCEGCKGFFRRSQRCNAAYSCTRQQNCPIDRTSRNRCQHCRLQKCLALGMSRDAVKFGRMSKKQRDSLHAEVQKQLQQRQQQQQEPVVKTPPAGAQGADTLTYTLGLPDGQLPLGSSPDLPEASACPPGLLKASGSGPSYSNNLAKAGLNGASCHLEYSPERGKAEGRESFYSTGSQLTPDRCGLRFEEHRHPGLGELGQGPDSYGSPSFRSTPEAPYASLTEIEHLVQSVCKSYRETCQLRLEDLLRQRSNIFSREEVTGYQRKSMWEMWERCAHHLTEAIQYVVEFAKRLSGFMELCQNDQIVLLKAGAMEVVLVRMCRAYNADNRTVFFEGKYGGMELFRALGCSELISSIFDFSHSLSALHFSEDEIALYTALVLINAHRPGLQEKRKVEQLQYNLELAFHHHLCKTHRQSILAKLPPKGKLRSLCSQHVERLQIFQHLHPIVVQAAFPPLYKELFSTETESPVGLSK
smiles,measurement,setting,value
NS(=O)(=O)C(F)(F)C(F)(F)C(F)(F)C(F)(F)C(F)(F)C(F)(F)C(F)(F)C(F)(F)F,outcome,[1],inactive
same,outcome,[2],inactive
same,outcome,[3],inactive
same,outcome,[4],inactive
same,outcome,[5],inactive
same,AC50,[6],32.5 µM (active) and 56.3 µM (active) and 49.4 µM (active)
same,AC50,[7],43.9 µM (active) and 42.4 µM (active)
same,outcome,[7],inactive
same,AC50,[8],34.4 µM (active) and 47.7 µM (active) and 48.9 µM (active)
same,AC50,[9],24.8 µM (active) and 37.8 µM (active) and 11.1 µM (active)
same,AC50,[10],27.1 µM (active) and 42.6 µM (active) and 44.3 µM (active)
same,AC50,[11],32.8 µM (active) and 47.7 µM (active) and 53.4 µM (active)
same,AC50,[12],33.3 µM (active) and 51.2 µM (active) and 47.8 µM (active)
same,AC50,[13],30.8 µM (active) and 44.1 µM (active) and 43.6 µM (active)
same,AC50,[14],13.4 µM (active) and 7.12 µM (active) and 7.29 µM (active)
same,AC50,[15],26.8 µM (active) and 44.2 µM (active) and 47.6 µM (active)
same,AC50,[16],10.9 µM (active) and 16.4 µM (active)
same,outcome,[16],inactive
CN(C)c1nc(=O)n(C2CCCCC2)c(=O)n1C,outcome,[3],inactive
same,outcome,[4],inactive
same,outcome,[6],inactive
same,outcome,[7],inactive
same,outcome,[8],inactive
same,outcome,[9],inactive
same,outcome,[10],inactive
same,outcome,[11],inactive
same,outcome,[12],inactive
same,outcome,[13],inactive
same,outcome,[14],inactive
same,outcome,[17],inactive
same,outcome,[18],inactive
same,outcome,[15],inactive
same,outcome,[16],inactive
ClC1=C(Cl)[C@]2(Cl)[C@@H]3[C@H]4C[C@H]([C@@H]5O[C@H]45)[C@@H]3[C@@]1(Cl)C2(Cl)Cl,outcome,[3],inactive
same,outcome,[4],inactive
same,outcome,[5],inactive
same,outcome,[6],inactive
same,outcome,[7],inactive
same,outcome,[8],inactive
same,AC50,[9],5.75 µM (active)
same,AC50,[10],7.35 µM (active)
same,outcome,[11],inactive
same,outcome,[12],inactive
same,outcome,[19],inactive
same,AC50,[13],9.88 µM (active)
same,AC50,[14],7.22 µM (active)
same,outcome,[18],inactive
same,AC50,[15],3.97 µM (active)
same,outcome,[16],inactive
Cc1cccc(C)c1N,outcome,[6],inactive
same,outcome,[7],inactive
same,outcome,[8],inactive
same,outcome,[9],inactive
same,outcome,[10],inactive
same,outcome,[11],inactive
same,outcome,[12],inactive
same,outcome,[13],inactive
same,outcome,[14],inactive
same,outcome,[17],inactive
same,outcome,[18],inactive
same,outcome,[15],inactive
same,outcome,[16],inactive
O=C(N[C@H]1CN2CCC1CC2)c1cc2ccoc2cn1,outcome,[4],inactive
same,outcome,[6],inactive
same,outcome,[7],inactive
same,outcome,[8],inactive
same,outcome,[9],inactive
same,outcome,[10],inactive
same,outcome,[11],inactive
same,outcome,[12],inactive
same,outcome,[19],inactive
same,outcome,[13],inactive
same,outcome,[14],inactive
same,outcome,[18],inactive
same,outcome,[15],inactive
same,outcome,[16],inactive
CCSC(=O)N(CC)C1CCCCC1,outcome,[4],inactive
same,outcome,[6],inactive
same,outcome,[7],inactive
same,outcome,[8],inactive
same,outcome,[9],inactive
same,outcome,[10],inactive
same,outcome,[11],inactive
same,outcome,[12],inactive
same,outcome,[19],inactive
same,outcome,[13],inactive
same,outcome,[14],inactive
same,outcome,[17],inactive
same,outcome,[18],inactive
same,outcome,[15],inactive
same,outcome,[16],inactive
Cc1cccc([N+](=O)[O-])c1,outcome,[4],inactive
same,outcome,[6],inactive
same,outcome,[7],inactive
same,outcome,[8],inactive
same,outcome,[9],inactive
same,outcome,[10],inactive
same,outcome,[11],inactive
same,outcome,[12],inactive
same,outcome,[19],inactive
same,outcome,[13],inactive
same,outcome,[14],inactive
same,outcome,[18],inactive
same,outcome,[15],inactive
same,outcome,[20],inactive
same,outcome,[16],inactive
